HT1080-NT tox = kills 2HG-producing HT-1080-NT fibrosarcoma cells. HT-1080-NT fibrosarcoma viability, CellTiter-Glo ATP luminescence, 48 h. Potency, µM (highest dose often 46.1 µM), hits mostly cytotoxic. hit rate 1.6% among 360,000;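 also: NT is the 2HG producing partner of a matched IDH1 knockdown line; nearly all actives have a fitted effect of over 55% in size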
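Viability of the 2HG-overproducing fibrosarcoma line after 48 hours of compound exposure at 37 degrees C was determined by luminescence with CellTiter-Glo, and concentration-effect curves were then fitted and categorized.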
IL1B secr inh = blocks inflammasome-driven IL-1 beta release; hit rate 4.7% among 360,000; activity change, % at 57.5 µM; AID 743279; THP-1 LPS/ATP IL-1B secretion, AlphaLISA, 16 h; stronger effect = lower value; in the data active = activity change below about -50%; inconclusive = mostly about -30% to -49%
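THP-1 cells pretreated 1 hr with compounds (up to 57.5 uM final), then stimulated with LPS (250 ng/mL final) plus ATP (1.25 mM final); secreted IL-1B measured by AlphaLISA after 16 hr, decreased signal indicating inhibition.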
DT40 TDP1 no CPT = qHTS for Inhibitors of human tyrosyl-DNA phosphodiesterase 1 (TDP1): qHTS in cells in absence of CPT. DT40 Tdp1-/- hTDP1 cells, no CPT, ATP luminescence, 48 h. Potency, µM (highest dose often 46.2 µM), usual class: inhibitors. hit rate 15% among 420,000. AID 686978, 2013; also: nearly all actives have a fitted effect of over 55% in size
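No-CPT arm: Tdp1-/-;hTDP1 DT40 cells (400/well) plus compounds, incubated ≥48 hr at 37 °C. Readout CellTiter-Glo luminescence.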
TDP1 cell CPT = DT40-hTDP1 cell growth loss with CPT; chicken DT40 Tdp1-/-;hTDP1 cells + 20 nM CPT, ATP luminescence, 48 h; Potency, µM (titrated, usually from 46.2 µM), most hits filed as inhibitors; hit rate 12% among 420,000; also: nearly all actives have a fitted effect of over 55% in size
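Chicken DT40 Tdp1-/- cells stably complemented with human TDP1 were seeded at 400 cells/well in medium containing 20 nM camptothecin, exposed to pin-transferred compounds, and grown at 37 °C for at least 48 hr. Viability was read as ATP luminescence.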
HT1080 IDH1KD tx = kills HT-1080 cells with IDH1 knockdown. hit rate 2% among 360,000. HT-1080 IDH1 knockdown viability, ATP luminescence, 48 h. AID 686971. Potency, µM (top dose mostly 46.1 µM), usual class: cytotoxic
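CellTiter-Glo luminescence after 48 h compound exposure at 37 degrees C of IDH1-knockdown HT-1080 cells in 5% FBS RPMI. %Activity scaled between DMSO wells and cell-free media wells, with curves fitted and assigned curve classes.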
Hits are given with their value; – = inactive; ? = inconclusive; · = no result shown; [ ] = another dose, or the depositor's remark. Shown are actives, neighbours in structure and some others; about 19% of the full set was active somewhere. Unless noted, calls follow the shape of the dose curve; as a rule, active = well fitted curve in the direction sought with a large enough effect; inconclusive = small, poorly fitted or top-dose-only effect, or another doubt; inactive = no such curve, though single readings can be large; an effect the other way counts as inactive or inconclusive.

SMILES	HT1080-NT tox	IL1B secr inh	DT40 TDP1 no CPT	TDP1 cell CPT	HT1080 IDH1KD tx
CCOC(=O)Cc1cc(=O)n2[nH]c(C)c(-c3ccc(OC)cc3)c2n1	–	–	?	?	–
O=C(Nc1ccccc1Cl)c1cc(C2CCCN(C(=O)c3ccccc3)C2)on1 (centres undefined)	?	–	?	18.4µM	–
CCOC(=O)C1(CCOc2ccccc2)CCN(Cc2ccccc2O)CC1	–	–	?	?	–
CN1CCN(c2ncc3nc(-c4ccccc4)c(=O)n(C)c3n2)CC1	·	·	–	?	·
O=C(Nc1cccc(S(=O)(=O)N2CCCCCC2)c1)c1cncc(Br)c1	–	?	?	–	–
CC(=O)c1ccc(N2CCN(S(=O)(=O)c3c(C(=O)N4CCCC4)c(C)n(C)c3C)CC2)cc1	–	–	–	–	–
c1coc(CNc2ncnc3c2[nH]c2ccccc23)c1	·	·	14µM	13µM	·
CCc1ccc(NC(=O)CC2C(=O)N(c3ccc(F)cc3)C(=O)N2Cc2ccc(F)cc2)cc1 (centres undefined)	·	·	?	13µM	·
CCOc1ccc2nc(NC3=NC(c4ccc(OC)cc4)CC(=O)N3)nc(C)c2c1 (centres undefined)	?	-103	21µM	23µM	?
CN(Cc1cccc(Cl)c1Cl)C(=O)c1ccccc1SCC(=O)N1CCCC1	?	–	13µM	12µM	–
Cc1ccc(NC(=S)N2CCC(c3nc4ccccc4s3)CC2)cc1	?	-50	?	?	–[9.24 µM]
COc1cc(NC(=O)c2ccc(Cl)cc2)c(Cl)cc1NC(=O)c1cccnc1	–	–	–	–	–
CCCSCCCNC(=O)c1ccc2nc(Cc3ccccc3)oc2c1	·	·	–	–	·
O=C(NOCC1CC1)c1ccc(F)c(F)c1Nc1ccc(I)cc1Cl	·	·	15µM	?	·
CCCNC(=O)C1CCC(Cn2c(=O)c3sccc3n(CC(=O)N3CCC(C)CC3)c2=O)CC1 (centres undefined)	·	·	–	–	·
O=C(N/N=C/c1cc(Cl)cc([N+](=O)[O-])c1O)c1ccc2c(c1)OCO2	–	–	9.2µM	16.4µM	–
Cc1ccc2c(=O)cc(C(=O)Nc3cccc(Cl)c3C)oc2c1C	·	·	–	–	·
CC(=O)c1ccc(OCCCC(=O)Nc2cccc(-c3nn[nH]n3)c2)cc1	–	–	–	–	–
CCOC(=O)C1CCCN(c2c(Nc3cc(C)cc(C)c3)c(=O)c2=O)C1 (centres undefined)	–	–	–	–	–
Cc1ccc(C(C)C)c(OCCNC(=S)Nc2cccc3ccccc23)c1	5.62µM	–	12.6µM	14.1µM	7.94µM
Cc1cc2occ(CC(=O)Nc3nnc(C4CC4)s3)c2cc1C	–	–	–	–	–[9.24 µM]
Cc1nn(-c2ccccc2)c(N2CCCC2)c1/C=N/O	–[9.24 µM]	–	?	?	–
O=C(CCc1ccccc1)NNC(=O)COc1ccc([N+](=O)[O-])cc1	–	–	–	–	–
CN(C)CCNC(=O)Cn1ccc2cc(S(=O)(=O)N3CCCCC3)ccc21	–	–	–	–	–
COc1ccc(C(=O)Nc2cccc(NC(=O)c3ccc(OC)c(OC)c3)n2)cc1OC	–	–	7.31µM	8.2µM	–
SMILES	HT1080-NT tox	IL1B secr inh	DT40 TDP1 no CPT	TDP1 cell CPT	HT1080 IDH1KD tx
COc1ccc(C2C(C(C)=O)=C(O)C(=O)N2c2ccc(C)cc2)cc1 (centres undefined)	–	–	–	–	–
CC(CCc1ccccc1)NC(=O)/C=C/c1ccc(Cl)cc1 (centres undefined)	–	-79.0	–	–	–
O=C(Nc1cnc(N2CCC(N3CCCCC3)CC2)c(C(=O)O)c1)c1ccc(Br)cc1	·	·	–	–	·
CCn1c(=O)n(CC)c2cc(N3CCCC3)c(NC(=O)c3ccccc3F)cc21	–	?	12µM	18µM	–
CC1(C(=O)NS(=O)(=O)c2ccccc2)CCN1C(=O)CC(c1ccccc1)c1ccccc1 (centres undefined)	–	–	?	?	–
COc1ccccc1/C=N/NC(=O)c1nnn(-c2nonc2N)c1-c1cccs1	–	–	–	23µM	–
C=C[C@@H](C1=CC(=O)C(OC)=C(OC)C1=O)c1ccccc1	·	·	0.731µM	1.16µM	·
Cc1cc(-c2ccccc2)nc(N/N=C/c2ccccc2F)n1	–	–	?	?	–
N#CCC(=O)Nc1ccc(C(=O)NCCc2c[nH]c3ccccc23)cc1	–	–	–	–	–
CNc1ccccc1C(=O)OCC(=O)N1CCc2ccccc2C1	–	–	–	–	–
Cc1cccc(C)c1OCC(O)CN1CCC(CN2C(=O)c3cccc4cccc(c34)C2=O)CC1 (centres undefined)	–	–	8.2µM	12µM	–
CC(=O)Nc1ccc(-c2ccnc3c2CC(C(=O)Nc2ccc4c(c2)OCO4)O3)cc1 (centres undefined)	?	–	8.2µM	6.5µM	15µM
Cc1ccc2cc(C#N)c(N3CCN(C(=O)c4ccccc4)CC3)nc2c1	–	?	10µM	21µM	–
O=C(CCCSc1nc2ccccc2[nH]1)Nc1nnc(C2CC2)s1	–	–	?	–	–
CCOc1ccc(NC(=S)N=Nc2c(O)[nH]c3ccccc23)cc1	?	–	7.31µM	9.2µM	?
O=C(Nc1ccccc1[N+](=O)[O-])c1cc(S(=O)(=O)Nc2ccccn2)ccc1Cl	–	–	–	–	–
O=C(ONC(=O)C1C2C=CC(C2)C1C(=O)NOC(=O)c1ccccc1)c1ccccc1 (centres undefined)	–	–	2.91µM	3.26µM	?
Cc1ccc(CC(=O)Nc2c(C(=O)N3CCN(c4ccccc4F)CC3)oc3ccccc23)cc1	·	·	18µM	?	·
Cc1ccc(-c2nnn(CC(=O)N(CC(=O)NC3CCCC3)c3ccc(F)c(Cl)c3)n2)o1	?	–	?	?	16.4µM
COc1ccc(OCC(O)CN2CCN(c3ccccc3)CC2)cc1 (centres undefined)	–	–	–	–	–
Cc1ccccc1OCC(=O)NNC(=O)Nc1ccc(Cl)cc1	6.51µM	–	4.61µM	5.8µM	4.61µM
CCCN(CC(=O)Nc1ccc(Cl)cc1Cl)C(=O)/C=C/c1cccc([N+](=O)[O-])c1	–	?	29.1µM	?	–
CCCCCn1c(=O)[nH]c2cc(C(=O)NCc3ccco3)ccc2c1=O	–	–	–	–	?
CCc1nc2c(OCCC3CCCCC3)cccn2c1N(C)C(=O)C(C)C	?	?	?	13µM	?
Cc1ccsc1CN(C(=O)c1oc2ccc(F)cc2c1C)C1CCS(=O)(=O)C1 (centres undefined)	·	·	7.3µM	12µM	·
CSc1ccccc1C(=O)C1CCCN(Cc2c(C)n(C)n(-c3ccccc3)c2=O)C1 (centres undefined)	–	–	29µM	?	–

Screening results (PubChem BioAssay)
